36 compounds from PubChem BioAssay (Tox21) can be followed below.

Molecules are shown by their SMILES. Values without a mark were called inactive. Records with an inconclusive call do not appear. Calls of active or inactive are those of the source. Calls come from the whole dose curve.
% is set by controls: 0 for no effect and ±100 for the full control effect.

One assay in a line: qHTS assay to identify small molecule agonists of the sonic hedgehog signaling (Shh) pathway (AID 1259368).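 Note: NIH/3T3-derived 3T3Gli1-Luc cells carrying a stable Gli1-driven firefly luciferase reporter; nearly all actives have a fitted effect of over 15% in size.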 The following applies: NIH/3T3 Gli1-Luc reporter, luciferase, 24 h; series mostly up to 92.4 µM; activity change: at the top concentration. Summed up: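 Hedgehog pathway agonism scored by increased firefly luciferase luminescence in 3T3Gli1-Luc cells treated 24 hr at 37 C; detection used a 30 min room-temperature reagent incubation.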
Regarding `CC(C)c1ccccc1`, the “activity change” value was -0.0124%.
On the same count and under the same terms, in the case of `CC(C)CCCCCCc1ccc(OCCOCCO)cc1` it was 1.11%; in that of `Cc1ccsc1C(=CCCN1CCC[C@@H](C(=O)O)C1)c1sccc1C`, -1.51% [at 42.5 µM, hits give high values].
Same read-out and setting: in the case of `Cc1ncc(CO)c(CN)c1O` it was -0.574% [at 42.5 µM, hits give high values]; in that of `CC(CNC1CCCCC1)OC(=O)c1ccccc1` (configuration not stated), -0.0856% [at 42.5 µM, hits give high values].
As to `COc1ccc(S(=O)(=O)Nc2nnc(CC(C)C)s2)cc1`, the “activity change” value was 0.58% [at 42.5 µM, hits give high values].
In the case of `Cn1cnc2c(F)c(Nc3ccc(Br)cc3Cl)c(C(=O)NOCCO)cc21`, the “activity change” value was -4.36% [at 42.5 µM, hits give high values].
On the same count and under the same terms, the same measure for `CO[C@@]1(NC(=O)CSCC#N)C(=O)N2C(C(=O)O)=C(CSc3nnnn3C)CS[C@@H]21`: 0.847% [at 42.5 µM, hits give high values]; for `C[C@@H]1CN(c2c(F)c(F)c3c(=O)c(C(=O)O)cn(C4CC4)c3c2F)C[C@H](C)N1`: 3.53% [at 18.9 µM, hits give high values].
On to `CC(=O)N(CC(O)CN(C(C)=O)c1c(I)c(C(=O)NCC(O)CO)c(I)c(C(=O)NCC(O)CO)c1I)c1c(I)c(C(=O)NCC(O)CO)c(I)c(C(=O)NCC(O)CO)c1I` (configuration not stated), for which the “activity change” value was 0.0929% [at 42.5 µM, hits give high values].
Consider `CC(C)(C)c1cccc(O)c1`, for which the “activity change” value is 0.161%.
Still for that read-out and setting: in the case of `C[C@@H](N)C(=O)O` it was 0.0244% [at 42.5 µM, hits give high values].
On the same count and under the same terms, the same measure for `CCC(=O)O[C@]1(C(=O)SCF)[C@H](C)C[C@H]2[C@@H]3C[C@H](F)C4=CC(=O)C=C[C@]4(C)[C@@]3(F)[C@@H](O)C[C@@]21C`: -0.682% [at 42.5 µM, hits give high values].
The same measure, in the same setting: the same measure for `Cc1c(C(=O)NCCO)[n+](=O)c2ccccc2n1[O-]`: 0.153% [at 42.5 µM, hits give high values]; for `C=Cc1ccccc1`: 0.0006%.
With `CCCNC(C)C(=O)Nc1c(C)csc1C(=O)OC` (configuration not stated), the “activity change” value was 0.431% [at 42.5 µM, hits give high values].
For the compound `CCN(CC)CCNC(=O)COc1ccc(Cl)cc1`, the “activity change” value is -0.306% [at 42.5 µM, hits give high values].
The same measure, in the same setting: in the case of `CC(=O)OC(C)OC(C)=O` it was 0.536%.
On the same count and under the same terms, in the case of `CN(C)Cc1ccccc1` it was -0.918%; in that of `O=c1oc2c(O)c(O)cc3c(=O)oc4c(O)c(O)cc1c4c23`, -1.7% [at 18.9 µM, hits give high values]; in that of `Cc1cc(S(=O)(=O)O)c(N)cc1Cl`, -2.49%.
The same measure, in the same setting: in the case of `O=c1[nH]c(=O)n([C@H]2C[C@H](O)[C@@H](CO)O2)cc1C(F)(F)F` it was -0.473% [at 42.5 µM, hits give high values]; in that of `Nc1cccc(S(=O)(=O)O)c1`, -1.88%.
On to `FC(F)(F)C(F)(F)C(F)(F)C(F)(F)C(F)(F)C(F)(F)C(F)(F)C(F)(F)Br`, for which the “activity change” value was 0.194% [at 42.5 µM, hits give high values].
Same read-out and setting: the same measure for `N#CSCC(=O)O`: 0.11% [at 42.5 µM, hits give high values]; for `CC(=O)O[C@H]1CC[C@@]2(C)C(=CC[C@@H]3[C@@H]2CC[C@]2(C)C(C(C)=O)=CC[C@@H]32)C1`: 3.51% [at 42.5 µM, hits give high values].
Still for that read-out and setting: the same measure for `CCCC(CCC)(C(=O)OCC)C(=O)OCC`: 0.17% [at 42.5 µM, hits give high values].
On to `CC(Oc1c(Cl)cccc1Cl)C1=NCCN1` (configuration not stated), for which the “activity change” value is -1.32% [at 42.5 µM, hits give high values].
Consider `CCN(CC)CC1CCCCN1CC(=O)N1c2ccccc2C(=O)Nc2cccnc21` (configuration not stated), for which the “activity change” value was -0.254% [at 42.5 µM, hits give high values].
As for `COC(C)CCO` (configuration not stated), the “activity change” value is 1.02%.
Same read-out and setting: in the case of `COC(=O)C(C)O` (configuration not stated) it was -10.4%; in that of `O=Cc1ccc(O)c(O)c1O`, -6.72% [at 42.5 µM, hits give high values]; in that of `CN1CCN(N)CC1`, -0.149% [at 42.5 µM, hits give high values].
The same measure, in the same setting: the same measure for `CC1(O)CSC(C)(O)CS1` (configuration not stated): -4.06%.

The next assay is described as follows: qHTS assay to identify small molecule antagonists of the sonic hedgehog signaling (Shh) pathway (AID 1259369). Note: nearly all actives have a fitted effect of over 45% in size. Note: potency is the fitted concentration of half-maximal effect. The settings on record: NIH/3T3 Gli1-Luc reporter, Shh antagonist, luminescence 24 h; series mostly up to 92.4 µM; activity change, negative = inhibition: at the top concentration. Summed up:
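NIH/3T3 stable Gli1-Luc clone, 2,000 cells/well, 4hr settle; cpd + conditioned medium 24hr; Luc reagent 30min RT; luminescence.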
On to `Cc1ccsc1C(=CCCN1CCC[C@@H](C(=O)O)C1)c1sccc1C`, for which the “activity change, negative = inhibition” value is -13% [at 42.5 µM].
As for `Cc1ncc(CO)c(CN)c1O`, the “activity change, negative = inhibition” value was 7.22% [at 42.5 µM].
Turning to `CC(CNC1CCCCC1)OC(=O)c1ccccc1` (configuration not stated), the “activity change, negative = inhibition” value is -3.17% [at 42.5 µM].
Still for that read-out and setting: the same measure for `COc1ccc(S(=O)(=O)Nc2nnc(CC(C)C)s2)cc1`: 20.2% [at 42.5 µM]; for `Cn1cnc2c(F)c(Nc3ccc(Br)cc3Cl)c(C(=O)NOCCO)cc21`: -1.88% [at 42.5 µM]; for `CO[C@@]1(NC(=O)CSCC#N)C(=O)N2C(C(=O)O)=C(CSc3nnnn3C)CS[C@@H]21`: 21.2% [at 42.5 µM].
Same read-out and setting: in the case of `C[C@@H]1CN(c2c(F)c(F)c3c(=O)c(C(=O)O)cn(C4CC4)c3c2F)C[C@H](C)N1` it was 7.04% [at 19 µM].
On the same count and under the same terms, the same measure for `CC(=O)N(CC(O)CN(C(C)=O)c1c(I)c(C(=O)NCC(O)CO)c(I)c(C(=O)NCC(O)CO)c1I)c1c(I)c(C(=O)NCC(O)CO)c(I)c(C(=O)NCC(O)CO)c1I` (configuration not stated): 10.9% [at 42.5 µM]; for `CC(C)(C)c1cccc(O)c1`: 5.72%.
As for `C[C@@H](N)C(=O)O`, the Potency was 21.1 µM (active).
Take `CCC(=O)O[C@]1(C(=O)SCF)[C@H](C)C[C@H]2[C@@H]3C[C@H](F)C4=CC(=O)C=C[C@]4(C)[C@@]3(F)[C@@H](O)C[C@@]21C`: the “activity change, negative = inhibition” value was -4.73% [at 42.5 µM].
The same measure, in the same setting: in the case of `Cc1c(C(=O)NCCO)[n+](=O)c2ccccc2n1[O-]` it was -1.81% [at 42.5 µM].
Still for that read-out and setting: in the case of `C=Cc1ccccc1` it was 10.5%; in that of `CCCNC(C)C(=O)Nc1c(C)csc1C(=O)OC` (configuration not stated), 18.6% [at 42.5 µM]; in that of `CCN(CC)CCNC(=O)COc1ccc(Cl)cc1`, -19.4% [at 42.5 µM].
Same read-out and setting: the same measure for `CC(=O)OC(C)OC(C)=O`: 26.5%.
Consider `CN(C)Cc1ccccc1`, for which the “activity change, negative = inhibition” value is 21.3%.
On the same count and under the same terms, in the case of `O=c1oc2c(O)c(O)cc3c(=O)oc4c(O)c(O)cc1c4c23` it was 14.9% [at 19 µM]; in that of `Cc1cc(S(=O)(=O)O)c(N)cc1Cl`, 2.9%; in that of `O=c1[nH]c(=O)n([C@H]2C[C@H](O)[C@@H](CO)O2)cc1C(F)(F)F`, -29.3% [at 42.5 µM].
For `CC1=C2[C@H](/C=C(\C)C(=O)O)CC[C@@H](C)[C@H]2CC1`, the Potency was 56.5 µM (active).
`Nc1cccc(S(=O)(=O)O)c1`: the “activity change, negative = inhibition” value is 15.7%.
The same measure, in the same setting: in the case of `FC(F)(F)C(F)(F)C(F)(F)C(F)(F)C(F)(F)C(F)(F)C(F)(F)C(F)(F)Br` it was 29.2% [at 42.5 µM]; in that of `N#CSCC(=O)O`, 22.9% [at 42.5 µM]; in that of `CC(=O)O[C@H]1CC[C@@]2(C)C(=CC[C@@H]3[C@@H]2CC[C@]2(C)C(C(C)=O)=CC[C@@H]32)C1`, 6.64% [at 42.5 µM].
Same read-out and setting: in the case of `CCCC(CCC)(C(=O)OCC)C(=O)OCC` it was -11.3% [at 42.5 µM].
Turning to `CC(Oc1c(Cl)cccc1Cl)C1=NCCN1` (configuration not stated), the Potency was 13.3 µM (active).
With `OCCN(CCO)c1ccccc1`, the “activity change, negative = inhibition” value was 2.64%.
`CCN(CC)CC1CCCCN1CC(=O)N1c2ccccc2C(=O)Nc2cccnc21` (configuration not stated): the “activity change, negative = inhibition” value is 2.42% [at 42.5 µM].
On the same count and under the same terms, in the case of `COC(C)CCO` (configuration not stated) it was 20.9%.
Take `O=Cc1ccc(O)c(O)c1O`: the Potency is 26.6 µM (active).
With `CN1CCN(N)CC1`, the “activity change, negative = inhibition” value was 31.8% [at 42.5 µM].
On the same count and under the same terms, in the case of `CC1(O)CSC(C)(O)CS1` (configuration not stated) it was -2.38%.
